Measured values: the supplement of paper PMC7156485
± gives the standard deviation of the averaged measurements.

Key:
Details in all cases: concentration: 10 µM; 24 h
HCC1569 [1] = test: cell number relative to DMSO (% of DMSO); higher = more cells (less growth inhibition / toxicity)
In short: (§1)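 Treatment: HCC1569 and TDF cells, 800 per well in 384-well plates with RPMI and 10% FBS, were given compounds at 10 µM for 24 h at 37 °C, in triplicate. Readout: after 3.7% formaldehyde fixation, cells were stained with a rabbit anti-H1.0 antibody, an AlexaFluor 647 secondary and DAPI. Reported values are H1.0 nuclear intensity or cell number as percent of the plate control, taken as the median of replicates, with positional smoothing for HCC1569.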

TDF [2] = test: as above
In short: as §1

TDF [3] = test: H1.0 immunofluorescence intensity relative to DMSO (% of DMSO); higher = stronger H1.0 induction, active = 120 or more
In short: as §1

HCC1569 [4] = test: H1.0 immunofluorescence intensity relative to DMSO (% of DMSO); higher = stronger H1.0 induction, active = 140 or more
In short: as §1
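Wherever H1.0 immunofluorescence intensity relative to DMSO is given: TDF is a line of transformed human dermal fibroblasts of mesenchymal origin.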
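Wherever cell number relative to DMSO is given: TDF denotes transformed human dermal fibroblasts of mesenchymal origin.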

Row | Structure (SMILES) | cell number (HCC1569 [1]) | cell number (TDF [2]) | H1.0 immunofluorescence intensity (TDF [3]) | H1.0 immunofluorescence intensity (HCC1569 [4])
1 | CCCCCC=CCC=CCC=CCC=CCCCCCC(=O)O [7(Z), 10(Z), 13(Z), 16(Z)-Ocosatetraenoic Acid] | 100 | 114 | 89.2 (inactive) | 106 (inactive)
2 | N#Cc1cc2nc([O-])c([O-])nc2cc1[N+](=O)[O-].[Na+].[Na+] [CNQX disodium] | 99.5 | 101 | 94.1 (inactive) | 101 (inactive)
3 | CCOc1ccc(C(Nc2ccccn2)c2ccc3ccc(C)nc3c2O)cc1C (stereo not given) | 87.7 | 84.1 | 94.8 (inactive) | 115 (inactive)
4 | O=C1C(SCCO)=C(SCCO)C(=O)c2ccccc21 [2,3-bis[(2-hydroxyethyl)sulfanyl]naphthoquinone] | 36.5 | 84.6 | 103 (inactive) | 446 (active)
5 | Cl.Oc1ccc(Nc2nc(-c3ccc(Cl)cc3)cs2)cc1 [Sphingosine Kinase Inhibitor] | 69.3 | 75.1 | 110 (inactive) | 193 (active)
6 | NC(C(=O)O)C1CC(Cl)=NO1 (stereo not given) [Acivicin] | 93.2 | 68.8 | 122 (active) | 108 (inactive)
7 | CC(C)=CCCC(C)=CCCC(C)=CCSCC(=O)O [Farnesylthoiacetic acid] | 100 | 101 | 97.7 (inactive) | 96.1 (inactive)
8 | CNc1nccc(-c2cccnc2Oc2cc(C(=O)Nc3cccc(C(F)(F)F)c3)ccc2C)n1 | 82.3 | 103 | 92.9 (inactive) | 102 (inactive)
9 | COc1cc(C(=O)OC2CC(C)=CCCC(C)=CC(O)C2C(C)C)ccc1O (stereo not given) [Tschimganidin] | 102 | 101 | 96.2 (inactive) | 86.8 (inactive)
10 | CCN(CC)C(=O)C(C#N)=Cc1cc(O)c(O)c([N+](=O)[O-])c1 [Entacapone] | 98.2 | 92 | 95.3 (inactive) | 105 (inactive)
11 | O=C1CC(c2ccc(O)cc2)Oc2cc(O)cc(O)c21 (stereo not given) [Naringenin] | 99.9 | 110 | 90.6 (inactive) | 85.4 (inactive)
12 | CC[C@H](C)[C@H](N)C(=O)N1CCC[C@H]1C(=O)N[C@H](C(=O)O)[C@@H](C)CC | 102 | 85.3 | 97.2 (inactive) | 103 (inactive)
13 | CCCCCCCCCCCCCC(=O)O [Tetradecanoic acid] | 99.4 | 104 | 97.8 (inactive) | 102 (inactive)
14 | CNCCCC1c2ccccc2C=Cc2ccccc21.Cl [Protriptyline hydrochloride] | 92.7 | 99.5 | 109 (inactive) | 117 (inactive)
15 | CCOC(=O)C(CCc1ccccc1)NC(C)C(=O)N1Cc2ccccc2CC1C(=O)O (stereo not given) [Quinapril] | 102 | 101 | 101 (inactive) | 101 (inactive)
16 | CN1CCC(=C2c3ccccc3CC(=O)c3sccc32)CC1 [Ketotifen] | 104 | 102 | 97.6 (inactive) | 124 (inactive)
17 | O=C(NNC(=O)c1ccc(CNS(=O)(=O)c2ccc(F)c(Cl)c2)cc1)c1ccccc1 | 103 | 113 | 95.9 (inactive) | 105 (inactive)
18 | COc1ncnc(NS(=O)(=O)c2ccc(N)cc2)c1OC [Sulfadoxine] | 104 | 97.4 | 91.9 (inactive) | 89.2 (inactive)
19 | COC1=C(OC)C(=O)c2ccccc2C1=O [2,3-Dimethoxy-1,4-naphthoquinone] | 74.6 | 36.2 | 114 (inactive) | 128 (inactive)
20 | CCCCCCCCCCCC(CC1OC(=O)C1CCCCCC)OC(=O)C(CC(C)C)NC=O (stereo not given) [Tetrahydrolipistatin] | 100 | 99.2 | 99.2 (inactive) | 90.5 (inactive)
21 | CC(C)CCCC(C)C1CCC2C3CCC4=CC(N=O)CCC4(C)C3CCC12C [(20S)-cholest-4-en-3-one oxime] | 99.4 | 110 | 90.2 (inactive) | 101 (inactive)
22 | CCCCCC(O)C=CC=CC=CC(O)CC=CCCCC(=O)O (stereo not given) | 101 | 100 | 94.8 (inactive) | 107 (inactive)
23 | CCCCCC(O)C=CC1C(O)CC(O)C1CC(=O)CCCCC(=O)O (stereo not given) [6-Keto-prostaglandin F1a] | 101 | 91.3 | 102 (inactive) | 108 (inactive)
24 | CCN(CC)CCNC(=O)c1cc(Cl)c(N)cc1OC.Cl [Metoclopramide hydrochloride] | 107 | 106 | 94.3 (inactive) | 87.4 (inactive)
25 | Cc1ccc(-c2n[nH]c3c2C(c2cccc(O)c2)N(c2ccc(C(=O)O)cc2)C3=O)cc1 (stereo not given) | 103 | 92.6 | 95 (inactive) | 116 (inactive)

Row | Structure (SMILES) | cell number (HCC1569 [1]) | cell number (TDF [2]) | H1.0 immunofluorescence intensity (TDF [3]) | H1.0 immunofluorescence intensity (HCC1569 [4])
26 | OCC1OC(n2cnc3c(Nc4ccccc4)ncnc32)C(O)C1O (stereo not given) [N6-Phenyladenosine] | 101 | 118 | 86.1 (inactive) | 104 (inactive)
27 | CC(C)NCC(O)c1ccc(O)c(O)c1.Cl (single isomer, unassigned; (-)) [(-)-Isoproterenol hydrochloride] | 104 | 107 | 89.5 (inactive) | 93.8 (inactive)
28 | Cc1ccccc1C(OCCN(C)C)c1ccccc1.Cl (stereo not given) [Orphenadrine hydrochloride] | 100 | 111 | 96.6 (inactive) | 97 (inactive)
29 | Cc1c(Cl)cccc1Nc1ccccc1C(=O)O [Tolfenamic acid] | 105 | 105 | 104 (inactive) | 95 (inactive)
30 | O=C(Nc1ccc(-c2cn[nH]c2)cc1)C1COc2ccccc2O1 (stereo not given) [Rho Kinase Inhibitor V] | 107 | 109 | 87.7 (inactive) | 101 (inactive)
31 | CCCCCC(=O)C=CC1C(O)CC(=O)C1CC=CCCCC(=O)O (stereo not given) [15-keto-prostaglandin E2] | 100 | 108 | 89.3 (inactive) | 90.9 (inactive)
32 | CCCCCC=CC=CC(O)CCCCCCCC(=O)O (racemic) | 103 | 96.8 | 103 (inactive) | 97 (inactive)
33 | Cc1cnc(Nc2ccc(OCCN3CCCC3)cc2)nc1Nc1cccc(S(=O)(=O)NC(C)(C)C)c1 | 67.1 | 43.3 | 116 (inactive) | 189 (active)
34 | CC(=O)OCC1=C(C(=O)[O-])N2C(=O)C(NC(=O)Cc3cccs3)C2SC1.[Na+] (stereo not given) [Cephalothin sodium] | 100 | 113 | 89.4 (inactive) | 89.2 (inactive)
35 | NC(=O)CC[C@H](N)C(=O)O [L-Glutamine] | 100 | 112 | 91.4 (inactive) | 105 (inactive)
36 | Cl.NC(N)=NC(=O)Cc1c(Cl)cccc1Cl [Guanfacine hydrochloride] | 104 | 114 | 86.8 (inactive) | 91.5 (inactive)
37 | CCCn1c(=O)c2c(ncn2C)n(CCC)c1=O [1,3-Dipropyl-7-methylxanthine] | 99.5 | 101 | 93.1 (inactive) | 94.8 (inactive)
38 | O=C(O)c1ccc(O)c2ncccc12 [8-hydroxy-5-quinolinecarboxylic acid] | 102 | 99.2 | 94.9 (inactive) | 98 (inactive)
39 | C[N+](C)(C)CC=O.[Cl-] [Betaine aldehyde chloride] | 104 | 115 | 94.6 (inactive) | 83.1 (inactive)
40 | CCOC(=O)[C@H](Cc1ccc([N+](=O)[O-])cc1)NC(=O)c1ccccc1 [ethyl (2S)-2-(benzoylamino)-3-(4-nitrophenyl)propanoate] | 101 | 98.3 | 93.8 (inactive) | 95 (inactive)
41 | O=C1CCc2c(ccc3ccccc23)O1 [1,2-dihydro-3H-benzo[f]chromen-3-one] | 103 | 101 | 95.1 (inactive) | 92.7 (inactive)
42 | CC1(C)CCCC(C)(C2CCC3(C)C2C(O)CC2C4(C)CCC(O)C(C)(C)C4CCC23C)O1 (stereo not given) [Panaxadiol] | 105 | 103 | 91.8 (inactive) | 93.6 (inactive)
43 | Nc1nc(=O)c2nc(Br)n(C3OC4COP(=O)([O-])OC4C3O)c2[nH]1.[Na+] (stereo not given) [8-Bromo-cGMP sodium] | 101 | 100 | 93.4 (inactive) | 92.8 (inactive)
44 | CC1=NN(c2ccccc2)C(=O)C1 | 101 | 111 | 93.5 (inactive) | 97.6 (inactive)
45 | CC(=O)OCC(=O)[C@@]1(O)CC[C@H]2[C@@H]3CCC4=CC(=O)CC[C@]4(C)[C@@]3(F)[C@@H](O)C[C@@]21C | 103 | 103 | 80 (inactive) | 104 (inactive)
46 | CCCCCCCCCCCCCCCC(=O)NC(COP(=O)(O)O)C(=O)O (stereo not given) | 102 | 109 | 92 (inactive) | 98.9 (inactive)
47 | CCC1=CC2CN(C1)Cc1c([nH]c3ccccc13)C(C(=O)OC)(c1cc3c(cc1OC)N(C)C1C(O)(C(=O)OC)C(OC(C)=O)C4(CC)C=CCN5CCC31C54)C2 (stereo not given) [Vinorelbine] | 56.9 ± 1.3 | 9.75 ± 0.33 | 167 (active) | 153 (active)
48 | CC(=O)c1ccc(N2CCOCC2)cc1O [DNA-PK Inhibitor III] | 99.1 | 93.9 | 93.9 (inactive) | 118 (inactive)
49 | O=C1CN(/N=C/c2ccc(-c3ccc([N+](=O)[O-])cc3)o2)C([O-])=N1.[Na+] | 93.8 | 104 | 97.3 (inactive) | 111 (inactive)
50 | Cl.NCCNC(=O)c1ncsc1-c1cccc(F)c1 [Ro 41-1049 hydrochloride] | 97.5 | 90.9 | 97.4 (inactive) | 104 (inactive)
